# Entries with a potency or affinity are not part of this list. Activity calls are given as the source filed them.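 The calls were made as follows: active = cell killing, meaning signal decrease, with fitted half-maximal dose at or below ten times the top valid tested dose; inconclusive = poor fit, or flat curve with 30 to 70% signal loss; inactive = the rest.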
# Test: ATP-based viability loss in HeLa cells – cell-based, CellTiter-Glo luminescence, cherry-pick samples, cytotoxicity control for MITF activator project, dose response (AID 540259)
# Settings: 24 h; series mostly up to 35 µM
row,SMILES,outcome
1,O=C(Nc1ccc2c(c1)OCO2)c1cc(-c2ccccc2Cl)on1,inactive
2,COc1ccc(-c2nn(-c3ccccc3)cc2C#N)cc1,inactive
3,COC(=O)C(Cc1ccc(O)cc1)N1Cc2ccccc2C1=O (configuration not stated),inactive
4,CC(=O)Nc1ccc2c(c1)ncn2-c1ccccc1,inactive
5,O=C(Nc1ccc(Br)cc1F)c1ccc2nsnc2c1,inactive
6,[O-]/[N+](=C\C=C\c1ccccc1)c1ccccc1,inactive
7,COc1ccc(NC(=O)CCCn2c(=O)oc3ccccc32)cc1Cl,inactive
8,COc1ccc(-c2cc(C(=O)Nc3ccccc3F)on2)cc1,inactive
9,O=C(Nc1cccnc1)c1cc(-c2ccc(Cl)cc2)on1,inactive
10,COc1ccc(Br)c(C(=O)Nc2nc3ccccc3[nH]2)c1,inactive
11,NC(=O)c1cnn(-c2cc(Oc3ccccc3)ncn2)c1N,inactive
12,O=C(O)c1ccc(N/N=C/c2cccc(C(F)(F)F)c2)cc1,inactive
13,O=C(NCc1ccc2c(c1)OCO2)Nc1cccc(Cl)c1,inactive
14,O=C(N=C1N=C2C=CC=CN2Cc2ccccc21)c1ccc(S(=O)(=O)N2CCCC2)cc1,inactive
15,O=C(N/N=C/c1ccc(Cl)cc1Cl)c1cccc(F)c1,inactive
16,Cn1c2ccccc2c(=O)c2cc(C#Cc3ccccn3)ccc21,inactive
17,CC1CCC(NC(=O)c2cc3c(s2)CCCC3)CC1 (configuration not stated),inactive
18,O=C(Cc1ccccc1F)Nc1ccc(SC(F)F)cc1,inactive
19,O=C(Cc1cccs1)NCc1ccc(Cl)cc1Cl,inactive

row,SMILES,outcome
1,COc1ccc(Oc2nnc(C)c3ccccc23)cc1,inactive
2,Nc1nonc1-n1nnc(C(=O)N/N=C/c2ccc(OCc3ccccc3F)cc2)c1CN1CCCCC1,inactive
3,COc1ccc(-c2cn3nc(C)c(C)nc3n2)cc1OC,inactive
4,CN(C)S(=O)(=O)c1cccc(-c2nnc(-c3ccccc3)o2)c1,inactive
5,Cc1nn(-c2ccccn2)c2c1-c1nc(N)ncc1CC2,inactive
6,Cc1ccc(Nc2nnc(-c3ccccc3N)o2)cc1C,inactive
7,Oc1[nH]c2ccccc2c1C=Nc1ccccc1,inactive
8,CC(=O)c1sc(NC(=O)c2ccccc2F)nc1-c1ccccc1,inactive
9,Clc1ccc(-n2nnc(-c3ncc[nH]3)n2)cc1Cl,inactive
10,Cn1c(SCc2c(F)cccc2Cl)nnc1-c1cnccn1,inactive
11,c1cnc(Nc2nc(-c3ccc4ccccc4c3)cs2)nc1,inactive
12,c1ccc2c(c1)NC1(CCCC1)n1c-2nc2ccccc21,inactive
13,CC(C)(C)c1ccc(-c2noc(-c3ccno3)n2)cc1,inactive
14,CC(C)C(=O)Nc1cccc(-c2cnc3ccccc3n2)c1,inactive
15,Cc1cccc(OCc2nc(-c3nonc3N)no2)c1C,inactive
16,Cc1ccc(CSc2ccc(-c3cccs3)nn2)cc1,inactive
17,Clc1ccc(C#Cc2cccnc2)cc1,inactive
18,Cn1cc(Br)c(C(=O)Nc2sc3c(c2C(N)=O)CCCC3)n1,inactive

# From PubChem BioAssay AID540259 (Broad Institute, 2011)
